In PubChem BioAssay (NCI):
This is part of a sample that, as a whole, favours compounds with a hit. Of some 79,000 tested, about 15% had one in any assay. Unmarked numbers belong to inactive results. Activity calls are given as the source filed them. Cut-off read from the data, not from the text of the source: active = growth inhibition above about 70%; inactive = the rest.

Columns and labels:
[1] = NCI Yeast Anticancer Drug Screen. Data for the rad50 strain (AID 155);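 note: 0% = growth of vehicle-only cultures of the same strain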; details: S. cerevisiae rad50 strain growth inhibition; at 50.0 µM; hits give high values
Procedure, shortened: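 Cells are treated with compound, grown, and their growth is then scored against vehicle-only cultures of the same repair-deficient yeast strain.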

[2] = NCI Yeast Anticancer Drug Screen. Data for the mec2-1 strain (AID 157); details: S. cerevisiae mec2-1 strain, at 50.0 µM, hits give high values
Procedure, shortened: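 Test agents were screened against the mec2-1 yeast strain, with defined DNA repair or cell cycle alteration. Growth was scored as inhibition against vehicle-only controls.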

[3] = NCI Yeast Anticancer Drug Screen. Data for the sgs1 mgt1 strain (AID 161);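 note: 0% = growth of cultures given vehicle only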; details: S. cerevisiae sgs1 mgt1 strain, at 50.0 µM, hits give high values
Procedure, shortened: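 Test agents were incubated with a DNA-repair-mutant yeast strain. Growth was then read and compared against vehicle-treated controls.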

[4] = NCI Yeast Anticancer Drug Screen. Data for the cln2 rad14 strain (AID 165);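 note: 0% = growth equal to vehicle treated cultures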; details: S. cerevisiae cln2 rad14 strain, at 50.0 µM, hits give high values
Procedure, shortened: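 Growth of compound-exposed yeast (cln2 rad14 genotype) measured and expressed as inhibition relative to vehicle.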

[5] = NCI Yeast Anticancer Drug Screen. Data for the bub3 strain (AID 167); details: S. cerevisiae bub3 mutant strain, at 50.0 µM, hits give high values
Procedure, shortened: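 Part of a panel of yeast mutants defective in DNA damage repair or cell cycle regulation. Each strain is grown with compound, and inhibition is calculated relative to solvent-treated cultures.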

[6] = NCI Yeast Anticancer Drug Screen. Data for the mlh1 rad18 strain (AID 175); details: S. cerevisiae mlh1 rad18 strain growth inhibition; at 50.0 µM; hits give high values
Procedure, shortened: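 In this whole-cell yeast screen, a strain with altered DNA damage repair is challenged with compound, and its growth is measured against matched vehicle-treated controls.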

Structure (SMILES)	growth inhibition [1]	growth inhibition [2] [%]	growth inhibition [3]	growth inhibition [4] [%]	growth inhibition [5] [%]	growth inhibition [6] [%]
C/C(=C\C(C)(C)c1ccccc1)c1ccccc1	-14.9%	-31.6	-3.75%	-8.35	9.2	-25.1
N#CC(c1ccccc1)C(C#N)c1ccc(Cl)cc1 (stereo unspecified)	5.75%	16.2	-1.35%	-98.5	22.4	3.8
CCC1(C)OCC(CCCCO)O1 (stereo unspecified)	-16.2%	-14.9	-9.4%	-34.9	-11.4	14.3
O=C(NCCN1CCCCC1)c1cccc(I)c1	2.45%	-4.85	15.5%	28.3	8.15	16
Cn1c(=O)c2c(ncn2CCCCn2ccnc2[N+](=O)[O-])n(C)c1=O	-30.1%	-3.95	-14.9%	7.3	-1.25	-5.35
COC(=O)C1(C(=O)OC)CC(=O)c2c(OC(=O)c3cccc(OC)c3C#N)ccc(OC(=O)c3cccc(OC)c3C#N)c2C1	1.05%	3.95	-11.5%	-4.35	0.05	16.9
O=C(Nc1ccc([N+](=O)[O-])cc1Cl)c1ccc(C(=O)Nc2ccc([N+](=O)[O-])cc2Cl)cc1	-6.4%	-1.75	-1.85%	31.3	1.95	0.55
CN(/C=C1\CCCCC1=O)c1ccccc1	-4.35%	-17.2	-35.4%	-14.4	-22.2	-7
CCCCCCCCCCCCCCCCS(=O)(=O)N/N=C(/c1ccc(OC)c(OC)c1)N1CCCCC1	-24.9%	-28.8	8.6%	1.45	-18.1	-7
CCCCCCCC(C)(O)C#CC(C)(O)CCCCCCC (stereo unspecified)	4.35%	-4.15	4.85%	-20.6	5.05	13.3
COC(=O)c1ccc(SCCC(=O)CNc2nc(N)nc(N)c2[N+](=O)[O-])cc1	32.1%	-13.3	17.6%	22.3	-0.2	3.15
O=Cc1cc2c(cc1Cl)OCO2	-3.3%	-8.05	-13.8%	14.8	-8.4	-2
COC(=NC(C)C)NC(C)C	6.3%	-17.2	5.65%	14.2	5.4	14.4
CC1=C(C(=O)NNC(=O)C[N+](C)(C)C)CC(C(=O)NNC(=O)C[N+](C)(C)C)=C(C)N1	-12.4%	-21.1	-10.9%	-31.2	-13.2	-39.9
CC(=O)Nc1ccc(S(=O)(=O)NNC(=O)NNS(=O)(=O)c2ccc(NC(C)=O)cc2)cc1	-6.15%	-7.2	-11.5%	2.5	-7	-10.4
CCOC(=O)NNC(=O)NC12CC3CC(CC(C3)C1)C2	-16.7%	-7.7	5.6%	-24.6	-3.85	1.75
O=S(=O)(O)C(O)C(c1ccccc1)c1ccccc1 (stereo unspecified)	-16.1%	-15.8	-15.6%	-15.8	-7.2	-31.9
COC(=O)c1cc(-c2ccccc2Cl)n2c(N)nnc2n1	21.6%	-3.1	32.6%	-6.2	-20.3	7.1
COc1ccc(N2C(=O)[C@@H]3[C@H](C2=O)c2[nH]c4ccccc4c2C2CCC(C(C)(C)C)C[C@@H]23)cc1 (stereo partly specified)	29.6%	4.1	12.3%	31.4	6.2	7.85
O=C(c1ccc2c(c1)OCO2)C(O)c1ccc(Cl)cc1 (stereo unspecified)	2.85%	3.9	1.85%	-16.1	-4.75	5
O=c1c2c(ccc3ccccc32)oc2ccc3ccccc3c12	15%	1.45	-5.45%	-45.1	-7.65	16.4

Structure (SMILES)	growth inhibition [1]	growth inhibition [2] [%]	growth inhibition [3]	growth inhibition [4] [%]	growth inhibition [5] [%]	growth inhibition [6] [%]
CNc1ccc(C(=O)NC(CCC(=O)O)C(=O)O)cc1I (stereo unspecified)	36.6%	-6.2	-4.1%	0.15	5.5	10.3
CCCCCCCCSc1nc2ccc(N=Cc3ccccc3O)cc2s1	75% (active)	31.7	73.3% (active)	53.6	21.7	36.1
CC1(C)/C(=C/N=O)N(O)C(C)(C)N1O	-26.9%	-34.6	-43.8%	5.75	-35.9	-15.2
O=Cc1ccc(-c2ccc([N+](=O)[O-])cc2)o1	3.7%	9	-9.5%	-7.8	-0.3	3.6
CC(C)(C)n1c(=O)n(-c2ccccc2)n(C(C)(C)C)c1=O	45.5%	-11.8	-28.2%	3	-27.7	-11
CCOC1OC(C(O)CO)C(O)C(O)C1O (stereo unspecified)	4.6%	-8.7	-1.9%	-56.4	-7.9	-0.6
NC1(C(=O)O)CCCC1C(=O)O (stereo unspecified)	-8.7%	-26.6	-23.1%	15.9	-6.3	-2.75
Nc1ccc(N2N=C(N3CCCC3)CC2=O)cc1	-26.6%	-48.8	-10.8%	1.2	-12.7	-23.4
c1ccc2c(c1)NC1(CCCCC1)S2	5.35%	-13.1	39.5%	11.6	5	11.9
COc1ncnc2c(NC3OC(CO)C(O)C3O)ncnc12 (stereo unspecified)	7.2%	-6.5	-5.4%	12.4	-9.2	-9.3
Cc1cc(=O)c2cc(Br)cc(Br)c2[nH]1	11.8%	-13.8	8.3%	0.05	9.85	12
COc1ccc(/C(C)=N/NC(=O)c2ccncc2)c(OC)c1	-7.85%	-20.6	-29.2%	-29.4	-42.6	-33.1
O=C(OC(=O)c1cccc(Br)c1)c1cccc(Br)c1	10.2%	-10.5	26%	34.8	-5.7	1
O/N=C(/C(=N\O)c1ccco1)c1ccco1	-26.1%	-46.5	-13.8%	2.45	-24.1	-8.3
NNc1ncnc2ccc(Cl)cc12	1.05%	-9.15	11.4%	1.05	5.8	6.5
CCCCNc1cccc2ccccc12	50.2%	23.1	-10.2%	-43.5	2.55	27.6
COc1cc(OC)c(N=Nc2c(O)n(C)c(=O)n(C)c2=O)cc1Cl	6.45%	-17.8	14.6%	3.85	10.6	1
O=C(O)Cc1cc2cccc([N+](=O)[O-])c2[nH]1	1.4%	6.65	8.75%	-1.85	-16.1	9.2
C=C(C)COc1ccc2c(c1)CCC1C2CCC2(C)C1CCC2(C)O (stereo unspecified)	21%	0.45	3.75%	17.6	-0.9	6.6
COc1cc(Cc2c(OC)c(OC)cc(C)c2C(=O)O)cc(OC)c1	18.6%	-12.8	-1.75%	6.95	-13.9	-14.4
